Measured values as given in PubChem BioAssay AID651551 (Sanford-Burnham Center for Chemical Genomics, 2012).

Each compound was assayed against PEG-3 (UniProt Q6IN02) (assay: GAPDH versus PEG-3 reporter suppression – cell-based, luminescence, counter-screen for PEG-3 promoter inhibitor project, SAR follow-up (AID 651551)). Details: HeLa PEG-Prom / GAPDH luciferase reporter, 6 or 24 h, run 1, 24 h; at 99 µM (top of the series).

Going from `Cc1cc(NC(=O)c2ccccc2)n(-c2nc3ccccc3[nH]2)n1` to `Cc1cc(NC(=O)c2ccccc2C)n(-c2nc3ccccc3[nH]2)n1`, the inhibition % (higher = more inhibition) rises from -6.81% to 47.5%.

Going from `Cc1nc(NC(=O)c2ccccc2)sc1-c1csc(Nc2ccccc2)n1` to `Cc1nc(NC(=O)c2ccccc2)sc1-c1csc(Nc2ccccc2Cl)n1`, the inhibition % (higher = more inhibition) falls from 73.4% to -64.6%.

Going from `O=C(Nc1nccs1)c1nn(-c2ccccc2)c(=O)c2ccccc12` to `O=C(Nc1nc2ccccc2s1)c1nn(-c2ccccc2)c(=O)c2ccccc12`, the inhibition % (higher = more inhibition) falls from 41.8% to -7.12%.

First: CCn1nc(C(=O)Nc2nc(-c3ccccn3)cs2)c2ccccc2c1=O
Second: CCCn1nc(C(=O)Nc2nc(-c3ccccn3)cs2)c2ccccc2c1=O
The inhibition % (higher = more inhibition) of the first is higher: 49.2% for the first, 39.1% for the second.

Compared with `Cc1cc(NC(=O)c2cccc(C)c2C)n(-c2nc3ccccc3[nH]2)n1`, `Cc1cc(NC(=O)c2ccccc2C(F)(F)F)n(-c2nc3ccccc3[nH]2)n1` is higher in inhibition % (higher = more inhibition): 79.1% for the first, 93.5% for the second.

Going from `COc1ccc(Cl)cc1Nc1nc(-c2sc(NC(=O)c3ccccc3)nc2C)cs1` to `Cc1nc(NC(=O)c2ccccc2)sc1-c1csc(Nc2cccc(Cl)c2C)n1`, the inhibition % (higher = more inhibition) falls from 44.2% to -27.2%.

Going from `COc1ccc(-n2nc(C(=O)NCC(=O)Nc3cc(OC)c(OC)c(OC)c3)c3ccccc3c2=O)cc1OC` to `COc1ccc(-n2nc(C(=O)NCC(=O)Nc3ccc(OC)c(OC)c3)c3ccccc3c2=O)cc1`, the inhibition % (higher = more inhibition) rises from 47.5% to 53.3%.

First: O=C(Nc1nc(-c2ccccc2)cs1)c1nn(-c2ccccc2)c(=O)c2ccccc12
Second: CCCn1nc(C(=O)Nc2nc(-c3ccncc3)cs2)c2ccccc2c1=O
The inhibition % (higher = more inhibition) of the first is lower: 13% for the first, 31.6% for the second.

Going from `Cc1ccc(Cl)cc1Nc1nc(-c2sc(NC(=O)c3ccco3)nc2C)cs1` to `COc1ccccc1Nc1nc(-c2sc(NC(=O)c3ccco3)nc2C)cs1`, the inhibition % (higher = more inhibition) falls from 24.5% to 18.8%.

Compared with `COCCCNC(=O)c1ccc(Cn2c(=O)c3ccccc3n(Cc3ccccc3C#N)c2=O)cc1`, `COc1ccc(-n2nc(C(=O)NCC(=O)Nc3cccc(OC)c3)c3ccccc3c2=O)cc1` is lower in inhibition % (higher = more inhibition): 54.2% for the first, 24.5% for the second.

First: Cc1cc(NC(=O)c2ccccc2)n(-c2nc3ccccc3n2C)n1
Second: CCCn1nc(C(=O)Nc2nc3ccccc3s2)c2ccccc2c1=O
The inhibition % (higher = more inhibition) of the first is lower: 10.1% for the first, 33.1% for the second.

With `CCn1cc(C(=O)NCc2ccco2)c(=O)c2cc(S(=O)(=O)N3CCCC3)ccc21` the inhibition % (higher = more inhibition) was 47.5%.
